Records with an inconclusive call do not appear. Activity calls are given as the source filed them. The calls were made as follows: active = hit-call score of the fitted dose curve at least 0.9, where 1 is the maximum; inconclusive = response in the unintended direction; inactive = score below 0.9.
target: Cellular tumor antigen p53 (Homo sapiens) (UniProt P04637); assay: TOX21_p53_BLA_p5_ratio: Tox21 HCT-116 p53 Agonism Beta-lactamase Assay, Ratio, Phase 5 (AID 2283599)
Outline: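 HCT-116 p53-bla cells (4000/well) plated 5 h, dosed with compound (217-fold DMSO dilution) for 16 h at 37 C; CCF4-AM substrate 2 h at room temperature. Activity is the 460/530 nm emission ratio (405 nm excitation), fitted in gain-of-signal direction versus DMSO.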

Cellular tumor antigen p53 (Homo sapiens), sequence (P04637 whole entry, looked up): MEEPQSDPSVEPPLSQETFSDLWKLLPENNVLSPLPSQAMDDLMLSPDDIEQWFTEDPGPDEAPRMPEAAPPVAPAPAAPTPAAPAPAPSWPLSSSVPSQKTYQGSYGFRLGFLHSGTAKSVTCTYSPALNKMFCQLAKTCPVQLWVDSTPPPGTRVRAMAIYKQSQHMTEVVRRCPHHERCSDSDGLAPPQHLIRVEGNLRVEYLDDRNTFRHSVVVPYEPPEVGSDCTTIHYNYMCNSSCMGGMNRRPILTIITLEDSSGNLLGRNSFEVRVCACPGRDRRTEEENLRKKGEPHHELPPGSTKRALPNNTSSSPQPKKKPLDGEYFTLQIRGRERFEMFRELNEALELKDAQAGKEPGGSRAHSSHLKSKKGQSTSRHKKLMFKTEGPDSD

Row | SMILES | outcome
1 | COc1cccc(-c2ccc(/C=C\CN3CCCCCC3)cc2Cl)c1 | inactive
2 | Fc1ccccc1[C@@H](F)COC1CCC(Nc2ncnc3[nH]ncc23)CC1 (some centres undefined) | inactive
3 | O=c1[nH]c2ccc(S(=O)CCN3CCC(Cc4ccc(F)cc4)CC3)cc2o1 (centres undefined) | inactive
4 | CCOC(=O)c1ccc(C2CCC(NC[C@H](O)COc3ccc(O)c(NS(C)(=O)=O)c3)CC2)cc1 (some centres undefined) | inactive
5 | CCN(C(=O)c1cc(C)cc(OC[C@H](C)Nc2ccncc2)c1)C(C)C | inactive
6 | Cc1ccc(O)cc1 | inactive
7 | CNS(=O)(=O)c1cc(C(=O)N2CCC(CCN3C4CCC3CC(n3c(C)nc5ccccc53)C4)(c3cccc(F)c3)CC2)c(Cl)cc1F (centres undefined) | inactive
8 | CN(C)c1ccc(Cc2ccc(N(C)C)cc2)cc1 | inactive
9 | CCNc1ccccc1 | inactive
10 | CCn1nc(Cc2ccccc2)cc1C1CCN(C[C@H]2C[C@H](N(C)[C@@H](C(=O)O)C(C)C)C[C@@H]2c2cccc(F)c2)CC1 | inactive
11 | CC(C)CCCCCCOC(=O)c1ccc(C(=O)OCCCCCCC(C)C)c(C(=O)OCCCCCCC(C)C)c1 | inactive
12 | CC(C)=CCC/C(C)=C/CO | inactive
13 | CC(=O)c1ccc2c(c1)[C@H](NC(=O)c1ccc(F)cc1)[C@@H](O)C(C)(C)O2 | inactive
14 | Cc1ccc(N)cc1O | inactive
15 | CC1=CC(=O)CC(C)(C)C1 | inactive
16 | COC(=O)CC(=O)OC | inactive
17 | CCCCC(CC)COC(=O)c1ccc(C(=O)OCC(CC)CCCC)cc1 (centres undefined) | inactive
18 | COc1ccc2sc(C(=O)Nc3nnn[nH]3)c(OC(C)C)c2c1 | inactive
19 | Cc1c(-c2cccnc2)c2ccccc2n1CCCCC(=O)O | inactive
